# High-throughput results: PubChem BioAssay, several laboratories
# In the library only some 7% were active in any assay of this set; here they are far more common.
# ADAM17 inh = inhibitors of human ADAM17 | P78536 | recombinant ADAM17, EDANS/DABCYL FRET peptide cleavage | inhibition, % at 6.95 µM | 370,000 tested, 0.83% active | AID 720648;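 active = inhibition above the mean of compounds lying between control limits plus 3 SD, set per campaign, cut at about 8.5% in these data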;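 note: 0% = DMSO-only wells as the low control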
# ADAM10 inh = inhibits human ADAM10; O14672; 370,000 tested, 0.62% active; recombinant ADAM10, EDANS/DABCYL FRET peptide cleavage, 3 h; AID 720582; inhibition, % at 7 µM;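 active = inhibition above a per-campaign cutoff equal to the mean of compounds falling between control-based bounds plus 3 SD, cut at about 20% in these data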;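 note: 0% = DMSO wells while the 100% control is not disclosed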
# GRIN3A LBD mod = modulators (binders) of human NR3A ligand-binding domain | NR3A LBD differential scanning fluorimetry, Tm shift; 0% = protein alone, 100% = glycine-bound protein | Tm shift relative to glycine control, % at 25 µM | 340,000 tested, 2.5% active;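 active = melting temperature shift of at least 10% of the positive control shift, at one fixed dose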
# AHR activator = human AHR activation; 320,000 tested, 2.5% active; P35869; activation, % at 5 µM; AHR-responsive luciferase reporter cells, luminescence; in the data active = activation above about 47%;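 note: 0% = vehicle wells and 100% = reference agonist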
# rCAG RNA binder = r(CAG) repeat RNA binding; inhibition, % at 3 µM; TO-PRO-1 dye displacement fluorescence; AID 651821; 370,000 tested, 1.3% active;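 active = inhibition above the plate cutoff, the mean of all test compounds on that plate plus 3 SD, cut at about 35% in these data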;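 note: 0% = DMSO alone and 100% = 100 µM mitoxantrone as full dye displacement; higher means more dye released from RNA so lower well fluorescence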
# proKLK7 act = proKLK7 (human) activation, primary screen | purified proKLK7, EDANS-DABCYL substrate fluorescence; 100% is mature enzyme control, 0% vehicle | activation, % at 7 µM | P49862 | 370,000 tested, 0.9% active;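 active = activation above the mean of all tested compounds plus 3 SD, computed per campaign excluding outliers beyond control limits, cut at about 13% in these data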
# Target sequence (P49862 whole entry, looked up): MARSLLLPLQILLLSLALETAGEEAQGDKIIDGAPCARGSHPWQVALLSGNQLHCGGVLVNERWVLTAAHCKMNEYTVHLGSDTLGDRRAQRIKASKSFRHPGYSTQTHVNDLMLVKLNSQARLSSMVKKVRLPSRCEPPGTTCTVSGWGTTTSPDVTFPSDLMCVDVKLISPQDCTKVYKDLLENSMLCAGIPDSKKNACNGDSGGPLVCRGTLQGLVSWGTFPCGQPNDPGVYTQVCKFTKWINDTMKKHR
# ADAM10 counter = ADAM10 inhibition, counter-screen for ADAM17 exosite hits. shares compounds with ADAM17 inh. recombinant ADAM10, EDANS/DABCYL FRET peptide cleavage, 3 h. 2,900 tested, 47% active. inhibition, % at 6.95 µM;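 active = mean inhibition over the triplicate runs exceeds the activity threshold set in the earlier primary screen, cut at about 20% in these data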;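 note: 0% = DMSO wells and 100% = marimastat wells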
# ADAM17 confirm = human ADAM17 inhibition, confirmation | 2,900 tested, 65% active | recombinant ADAM17, EDANS/DABCYL QFRET peptide cleavage | shares compounds with ADAM17 inh | inhibition, % at 6.95 µM;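 active = mean inhibition across replicates above the hit cutoff set in the primary screen, cut at about 8.5% in these data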;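 note: 0% = DMSO wells and 100% = marimastat wells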
# Starred values were filed as active, the others as inactive; . = not tested or not shown.
SMILES,ADAM17 inh,ADAM10 inh,GRIN3A LBD mod,AHR activator,rCAG RNA binder,proKLK7 act,ADAM10 counter,ADAM17 confirm
Cc1ccc(-n2c(=O)[nH]c3c(oc4ccccc43)c2=O)cc1,-5,-30,-3,2,-2,0,.,.
COc1ccc(NC(=O)c2cc(-c3cc(Cl)ccc3C)n[nH]2)cn1,0,0,.,.,3,1,.,.
Cc1ccc(NS(=O)(=O)c2ccc(NC(=O)CSc3ccc(Cl)cc3)cc2)c(C)c1,9.0*,17,23*,1,19,0,28*,11*
COC(=O)[C@H](CC(C)C)N(CCc1cn(Cc2ccccc2)nn1)S(=O)(=O)c1ccccc1Br,8.7*,14,.,.,2,0,17,12*
COc1ccc(C(=O)C(=O)N2CCN(C(=O)c3ccccc3C(F)(F)F)CC2)cc1OC,-4,-12,.,.,-2,0,.,.
COc1ccc(Oc2coc3cc(O)ccc3c2=O)cc1,-110,-230,1,.,4,4,.,.
O=C(O)CC1(CC(=O)Nc2ccccc2N2CCOCC2)CCCC1,-1,1,-1,12,1,0,.,.
N#Cc1cccc(NC(=O)c2cc(C3CCCCN3S(=O)(=O)c3ccccc3)on2)c1 (centres undefined),12*,14,.,.,3,-1,18,12*
Cc1ccc(S(=O)(=O)N(C)CC(=O)O/N=C(\N)c2cccc(Br)c2)cc1,12*,8,-4,1,-4,0,11,9.7*
COc1ccc(-c2cccc3c4c([nH]c23)[C@@H]2C[C@H]3[C@@H](C(=O)N2CC4)[C@H](C)ON3C)cc1,-12,-33,.,.,5,0,.,.
C[C@H](NC(=O)c1nc[nH]c1C(=O)NCc1ccc(CNC(=O)OC(C)(C)C)cc1)C(=O)OCc1ccccc1,10*,15,-10,-1,-3,1,37*,21*
COc1ccc(NC(=O)N(C)C[C@H]2OCc3cnnn3CCCC(=O)N([C@H](C)CO)C[C@@H]2C)c(OC)c1,-3,-9,.,.,5,0,.,.
COC(=O)c1cc2c(c3c4cc(OC)ccc4n(S(=O)(=O)c4cccc(C)c4)c13)C(=O)N(Cc1ccc(C(F)(F)F)cc1)C2,-2,-9,.,.,11,1,.,.
COc1ccc(S[C@]2(C(=O)N3CCCC3)CC(=O)N(c3ccsc3)[C@@H]2c2ccc(OC)cc2)cc1,6,7,.,.,7,0,.,.
CN1CC(c2ccccc2)C2(SC(=S)N(Cc3ccco3)C2=O)C12C(=O)Nc1ccccc12 (centres undefined),10*,26*,0,-5,0,0,37*,24*
COP(N)(=O)C(CC(C)C)NC(=O)OCc1ccccc1 (centres undefined),-2,-5,.,.,0,0,.,.
O=S(=O)(Nc1ccc(O)c(Sc2nc3ccccc3s2)c1)c1cccc2ccccc12,9.0*,18,15*,14,32,0,42*,22*
CCCCCCN1CCN(C2CN(Cc3cn(Cc4ccc(Cl)cc4)nn3)S(=O)(=O)C2)CC1 (centres undefined),8.9*,4,.,.,-1,-1,-3,0
COc1ccc(NS(=O)(=O)c2cc(NC(=O)c3cccs3)ccc2N2CCCC2)cc1,9.1*,19,-2,11,9,-2,18,11*
O=C(Nc1cccc(Cl)c1)c1cccc(Oc2ccc([N+](=O)[O-])cc2Cl)c1,9.7*,16,8,-3,11,0,23*,15*
CCCCCC(CC(=O)NO)C(=O)NC(C(=O)N1CCCC1CO)C(C)C (centres undefined),51*,.,0,1,0,0,.,64*
C[C@H](NC(=O)c1nc[nH]c1C(=O)NC(c1ccccc1)c1ccccc1)C(=O)OCc1ccccc1,9.3*,14,-9,1,4,0,3,12*
C=CC[C@H]1CC(C)=C[C@H](CC=C)N1C(=O)c1cc(COc2ccccc2SC)on1,9.4*,13,3,4,3,0,29*,14*
COc1ccccc1Oc1ccc(NC(=O)c2ccccc2C)cc1,7,17,0,3,-3,0,.,.
Cc1nn(-c2ccccc2)c(N)c1C(O)(CSc1nccn1C)C(F)(F)F (centres undefined),-2,8,3,8,1,0,.,.
SMILES,ADAM17 inh,ADAM10 inh,GRIN3A LBD mod,AHR activator,rCAG RNA binder,proKLK7 act,ADAM10 counter,ADAM17 confirm
CCOC(=O)C1(C(=O)OCC)N=C(c2ccccc2)C=C1c1ccccc1,1,14,.,.,4,0,.,.
CN(/N=C/c1cc([N+](=O)[O-])ccc1O)c1ccccc1,1,1,-6,31,6,0,.,.
CCN(Cc1ccccc1)CC(O)COC(c1ccc(OC)cc1)c1ccc(OC)cc1 (centres undefined),11*,4,-4,0,6,0,3,8
CCN(CC)C(=O)c1oc(=O)c2ccccc2c1-c1ccc(C)cc1,1,12,.,.,2,0,.,.
CCOC(=O)CC[C@H](NC(=O)[C@@H]1CC=C[C@@H]2CCN(Cc3ccc(Cl)cc3)C(=O)[C@@H]21)C(=O)OCC,-4,1,.,.,.,.,.,.
O=c1c2c(nc3c(-c4cccc5ccccc45)c[nH]n13)CCC2,-40,-100,1,17,6,-86,.,.
O=C(c1ccc(CS(=O)Cc2ccccc2Cl)o1)N1CCN(c2cccc(Cl)c2)CC1 (centres undefined),15*,12,-2,3,1,0,18,9.0*
CCOC(=O)c1cnc2ccc(Br)cc2c1NCC(C)O (centres undefined),10*,7,0,.,4,1,-6,1
COC(=O)C1CCN(C2CN(Cc3cn(Cc4ccc(C(F)(F)F)cc4)nn3)S(=O)(=O)C2)CC1 (centres undefined),-6,-4,.,.,-3,0,.,.
CC(C)C(=O)N1CCN(c2ccc(NC(=O)c3cccs3)cc2Cl)CC1,9.1*,11,-7,-1,0,1,8,6
S=c1[nH]nc(C2CCCCC2)n1/N=C/C=C/c1ccccc1,9.2*,17,-3,-3,10,0,19,11*
O=C(CN1C(=O)NC2(CCCCCCC2)C1=O)Nc1cccc(Br)c1,9.4*,9,-3,4,3,0,20*,12*
COc1cc(C(O)c2nc(-c3ccc(F)cc3OC)cs2)ccc1F (centres undefined),12*,3,.,.,5,0,26*,14*
